Laboratory results taken from PubChem BioAssay (Tox21).
Records with an inconclusive call do not appear. Values without a mark were called inactive. Unless noted, the call rests on the fitted dose curve; in most records, active means well fitted cell-killing curve with a large enough effect in the repeat runs; inconclusive means weak or mixed curves; inactive means no such curve, though single readings can be large or run the other way.

Target: Peroxisome proliferator-activated receptor delta (Homo sapiens) (UniProt Q03181)
Experiment: qHTS assay to identify small molecule agonists of the peroxisome proliferator-activated receptor delta (PPARd) signaling pathway (AID 743212; calls by dose curve)
Settings: HEK293H PPARd-UAS-bla, beta-lactamase FRET ratio, 17 h; series mostly up to 62.6 µM; activation: at the top concentration
Method in brief: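 A PPARd-bla HEK293H line with beta-lactamase under an Upstream Activator Sequence is treated with compounds at 37 C. Substrate loading for 2 h at room temperature precedes the fluorescence measurement.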
On the % scale 0 is the no-effect control and ±100 the full control effect.

Chain of Peroxisome proliferator-activated receptor delta (Homo sapiens) (Q03181 whole entry, looked up): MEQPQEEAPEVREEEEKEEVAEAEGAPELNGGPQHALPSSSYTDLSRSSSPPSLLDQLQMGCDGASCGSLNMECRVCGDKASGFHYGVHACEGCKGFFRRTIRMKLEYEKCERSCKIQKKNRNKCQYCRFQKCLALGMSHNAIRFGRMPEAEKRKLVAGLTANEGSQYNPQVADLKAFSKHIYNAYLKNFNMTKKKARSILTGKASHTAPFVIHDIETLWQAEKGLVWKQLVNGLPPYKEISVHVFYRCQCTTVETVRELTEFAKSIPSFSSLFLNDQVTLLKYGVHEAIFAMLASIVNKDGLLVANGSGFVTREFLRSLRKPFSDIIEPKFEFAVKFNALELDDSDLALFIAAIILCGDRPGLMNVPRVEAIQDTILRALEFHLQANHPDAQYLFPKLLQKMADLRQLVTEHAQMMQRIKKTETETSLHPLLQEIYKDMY

SMILES | activation
O=C(COCCOCCOCC(=O)Nc1c(I)cc(I)c(C(=O)O)c1I)Nc1c(I)cc(I)c(C(=O)O)c1I | 9.23%
CCCCCC1CCCC(=O)O1 (stereo unspecified) | -1.88%
Cc1oc(=O)oc1CN1CCN(c2cc3c(cc2F)c(=O)c(C(=O)O)c2n3C(C)S2)CC1 (stereo unspecified) | 5.16%
COC(OC)C(C)c1ccccc1 (stereo unspecified) | -4.75%
CCNC(=O)/C=C/c1cccc(Br)c1 | -3.36%
N#CCCOCCOCCC#N | 0.653%
Nc1ccc(S(=O)(=O)NC(=O)c2ccccc2)cc1 | -0.778%
CCCOC(=O)CCCCC(=O)OCCC | -3.64%
COc1cc(C=O)ccc1OC(=O)C(C)C | -1.14%
CCC(O)C(C)(C)C (stereo unspecified) | -2.28% [at 81.1 µM]
O=C(O)c1c(Cl)ccc(Cl)c1Cl | -2.24%
O=[Si]=O | 5.12%
CCC(=O)OCCC(C)CCC=C(C)C (stereo unspecified) | -1.07%
COc1cc2c3cc1Oc1cc(ccc1O)C[C@@H]1c4c(cc(OC)c(O)c4Oc4ccc(cc4)C[C@@H]3N(C)CC2)CC[N+]1(C)C | 0.835%
CC(=O)c1ccc(OCC(=O)N2CCCCC2)cc1 | 0.244%
CNCc1ccccc1 | 0.312%
CN=C(NC#N)NCCSCc1csc(N=C(N)N)n1 | 0.105%
COc1ccc(N=Nc2cc(C)c(N=Nc3ccc(S(=O)(=O)O)cc3)cc2OC)cc1 | -9.1%
O=C1OC(=O)c2ccccc21 | -0.551%
NC(=O)C1(N2CCCCC2)CCN(CCCC(=O)c2ccc(F)cc2)CC1 | -1.45%
O=C(/C=C/c1ccccc1)NCCO | -0.0448%
O=C(O)Cc1cccc(-c2cc(CCCCCCc3ccc(O[C@H]4O[C@H](CO)[C@@H](O)[C@H](O)[C@@H]4O)c(-c4cccc(CC(=O)O)c4)c3)ccc2O[C@H]2O[C@H](CO)[C@@H](O)[C@H](O)[C@@H]2O)c1 | -0.0045% [at 0.55 µM]
O=C(Oc1ccccc1C(=O)O)c1ccccc1O | 0.484%

Test system: not listed separately
Experiment: qHTS assay to identify small molecule antagonists of the peroxisome proliferator-activated receptor delta (PPARd) signaling pathway - cell viability counter screen (AID 743213); further: nearly all actives have a fitted effect of over 50% in size
Settings: PPARd-bla HEK293H viability, CellTiter-Glo luminescence, 17 h; series mostly up to 62 µM; viability change, negative = cytotoxic: at the top concentration
Method in brief: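 HEK293H PPARd UAS-bla cells, 5 h pre-incubation, compound + L165041 300 nM final, 17 h 37 C; B/G FRET substrate 2 h RT; then CellTiter-Glo 30 min RT, luminescence.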

SMILES | viability change, negative = cytotoxic
C[C@H]1O[C@H](O[C@H]2[C@H](O)[C@@H](O)[C@@H](O[C@H]3[C@H](O)[C@@H](O)[C@H](O)O[C@@H]3CO)O[C@@H]2CO)[C@H](O)[C@@H](O)[C@@H]1N[C@H]1C=C(CO)[C@@H](O)[C@H](O)[C@H]1O | 5.06%
CCCCCC1CCCC(=O)O1 (stereo unspecified) | -0.66%
Nc1cc(Cl)cc(S(=O)(=O)O)c1O | -15.7% [at 80.4 µM]
Cc1oc(=O)oc1CN1CCN(c2cc3c(cc2F)c(=O)c(C(=O)O)c2n3C(C)S2)CC1 (stereo unspecified) | 14.8%
COC(OC)C(C)c1ccccc1 (stereo unspecified) | 2.21%
CCNC(=O)/C=C/c1cccc(Br)c1 | -1.74%
N#CCCOCCOCCC#N | 6.9%
Nc1ccc(S(=O)(=O)NC(=O)c2ccccc2)cc1 | 22.1%
CCC(O)C(C)(C)C (stereo unspecified) | 1.65% [at 80.4 µM]
O=C(O)c1c(Cl)ccc(Cl)c1Cl | 3.51%
CC(C)CCC(=O)CCC(C)C | 1.58%
Cc1cc(O)c2c(c1)C(=O)c1cccc(O)c1C2=O | -2.71%
CCC(=O)OCCC(C)CCC=C(C)C (stereo unspecified) | 17.5%
C=CCOc1c(Br)cc(C(C)(C)c2cc(Br)c(OCC=C)c(Br)c2)cc1Br | -6.12%
COc1cc2c3cc1Oc1cc(ccc1O)C[C@@H]1c4c(cc(OC)c(O)c4Oc4ccc(cc4)C[C@@H]3N(C)CC2)CC[N+]1(C)C | 4.58%
Cc1ccccc1N1CCN(CCc2nnc3n2CCCC3)CC1 | 6.43%
CC(=O)c1ccc(OCC(=O)N2CCCCC2)cc1 | 9.74%
O=S(=O)(O)CCO | -16% [at 80.4 µM]
CNCc1ccccc1 | 21.3%
COc1ccc(N=Nc2cc(C)c(N=Nc3ccc(S(=O)(=O)O)cc3)cc2OC)cc1 | 20%
O=C1OC(=O)c2ccccc21 | 16.6%
O=S1(=O)CCCC1 | 10.4% [at 80.4 µM]
Cc1cccc(C(=O)O)c1[N+](=O)[O-] | 5.59%
NC(=O)C1(N2CCCCC2)CCN(CCCC(=O)c2ccc(F)cc2)CC1 | -0.671%
O=C(/C=C/c1ccccc1)NCCO | 11.1%
O=C(O)Cc1cccc(-c2cc(CCCCCCc3ccc(O[C@H]4O[C@H](CO)[C@@H](O)[C@H](O)[C@@H]4O)c(-c4cccc(CC(=O)O)c4)c3)ccc2O[C@H]2O[C@H](CO)[C@@H](O)[C@H](O)[C@@H]2O)c1 | 9.66% [at 0.575 µM]
O=C(Oc1ccccc1C(=O)O)c1ccccc1O | 7.93%
CN[C@@H]1[C@H](O)[C@H](NC)[C@H]2O[C@@]3(O)C(=O)C[C@@H](C)O[C@H]3O[C@@H]2[C@H]1O | 21%

Target: Peroxisome proliferator-activated receptor delta (Homo sapiens) (UniProt Q03181)
Experiment: qHTS assay to identify small molecule antagonists of the peroxisome proliferator-activated receptor delta (PPARd) signaling pathway (AID 743215; active means well fitted inhibition curve with a large enough effect in the signal ratio in the repeat runs, not every such curve was filed as active; the % refers to the signal ratio;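 further: cells stimulated with agonist L165041 at 300 nM final during compound exposure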)
Settings: HEK293H PPARd-UAS-bla, beta-lactamase FRET ratio, antagonist, 17 h; series mostly up to 62 µM; ratio activity, negative = inhibition: at the top concentration
Method in brief: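 Read-out is beta-lactamase FRET fluorescence, measured 2 h after substrate addition at room temperature. Beforehand, UAS-bla HEK293H cells carrying the PPARd reporter were exposed to compounds with L165041 at 300 nM final for 17 h at 37 C.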

SMILES | ratio activity, negative = inhibition
O=C(COCCOCCOCC(=O)Nc1c(I)cc(I)c(C(=O)O)c1I)Nc1c(I)cc(I)c(C(=O)O)c1I | 18%
C[C@H]1O[C@H](O[C@H]2[C@H](O)[C@@H](O)[C@@H](O[C@H]3[C@H](O)[C@@H](O)[C@H](O)O[C@@H]3CO)O[C@@H]2CO)[C@H](O)[C@@H](O)[C@@H]1N[C@H]1C=C(CO)[C@@H](O)[C@H](O)[C@H]1O | 6.14%
CCCCCC1CCCC(=O)O1 (stereo unspecified) | 4.8%
Cc1oc(=O)oc1CN1CCN(c2cc3c(cc2F)c(=O)c(C(=O)O)c2n3C(C)S2)CC1 (stereo unspecified) | 5.64%
COC(OC)C(C)c1ccccc1 (stereo unspecified) | -10.5%
CCNC(=O)/C=C/c1cccc(Br)c1 | 1.93%
N#CCCOCCOCCC#N | 6.35%
Nc1ccc(S(=O)(=O)NC(=O)c2ccccc2)cc1 | -3.14%
COc1cc(C=O)ccc1OC(=O)C(C)C | 5.12%
CCC(O)C(C)(C)C (stereo unspecified) | 13.5% [at 80.4 µM]
O=C(O)c1c(Cl)ccc(Cl)c1Cl | 1.03%
Cc1cc(O)c2c(c1)C(=O)c1cccc(O)c1C2=O | 2.39%
O=[Si]=O | 6.03%
COc1cc2c3cc1Oc1cc(ccc1O)C[C@@H]1c4c(cc(OC)c(O)c4Oc4ccc(cc4)C[C@@H]3N(C)CC2)CC[N+]1(C)C | -10.1%
Cc1ccccc1N1CCN(CCc2nnc3n2CCCC3)CC1 | 2.48%
CC(=O)c1ccc(OCC(=O)N2CCCCC2)cc1 | 3.8%
O=S(=O)(O)CCO | -0.988% [at 80.4 µM]
CNCc1ccccc1 | 0.633%
CN=C(NC#N)NCCSCc1csc(N=C(N)N)n1 | 2.8%
O=C1OC(=O)c2ccccc21 | 7.39%
Cc1cccc(C(=O)O)c1[N+](=O)[O-] | 6.01%
NC(=O)C1(N2CCCCC2)CCN(CCCC(=O)c2ccc(F)cc2)CC1 | -4.12%
O=C(/C=C/c1ccccc1)NCCO | -8.97%
O=C(O)Cc1cccc(-c2cc(CCCCCCc3ccc(O[C@H]4O[C@H](CO)[C@@H](O)[C@H](O)[C@@H]4O)c(-c4cccc(CC(=O)O)c4)c3)ccc2O[C@H]2O[C@H](CO)[C@@H](O)[C@H](O)[C@@H]2O)c1 | -1.95% [at 0.575 µM]
O=C(Oc1ccccc1C(=O)O)c1ccccc1O | -0.835%
